Assay results reported in the supplement of paper PMC4466140.

B1: unnamed (peptide)
chain: APPPPPRRATPEKKP

molecular target: ScBbc1; assay: SPOT peptide array binding signal intensity (averaged, normalized) (arbitrary units (background-subtracted, floor 0; scale differs between SH3 domains)); higher = stronger binding of the SH3 domain to the peptide
How it was run: (§1)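 Cellulose membranes carried synthetic 15-mer peptides with cysteines swapped for serines. These were incubated overnight at 4°C with 10 μg/ml of GST-fused SH3 domains from four yeast species in TBS-based blocking buffer. Binding signal, detected with anti-GST antibody and quantified in Genespotter, is the normalized, background-subtracted spot intensity averaged over replicates, in arbitrary units specific to each domain.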

Row | Binder | SPOT peptide array binding signal intensity
1 | B1 | 54.8

molecular target: ScBem1-D1; assay: as above
How it was run: as §1

Row | Binder | SPOT peptide array binding signal intensity
2 | B1 | ≤ 0

molecular target: ScBzz1-D1; assay: as above
How it was run: as §1

Row | Binder | SPOT peptide array binding signal intensity
3 | B1 | 14

molecular target: ScBzz1-D2; assay: as above
How it was run: as §1

Row | Binder | SPOT peptide array binding signal intensity
4 | B1 | 10

molecular target: ScCyk3; assay: as above
How it was run: as §1

Row | Binder | SPOT peptide array binding signal intensity
5 | B1 | ≤ 0

molecular target: ScFus1; assay: as above
How it was run: as §1

Row | Binder | SPOT peptide array binding signal intensity
6 | B1 | 3

molecular target: ScHof1; assay: as above
How it was run: as §1

Row | Binder | SPOT peptide array binding signal intensity
7 | B1 | 9.75

molecular target: ScHse1; assay: as above
How it was run: as §1

Row | Binder | SPOT peptide array binding signal intensity
8 | B1 | 30

molecular target: ScLsb1; assay: as above
How it was run: as §1

Row | Binder | SPOT peptide array binding signal intensity
9 | B1 | 43.8

molecular target: ScLsb2; assay: as above
How it was run: as §1

Row | Binder | SPOT peptide array binding signal intensity
10 | B1 | 9

molecular target: ScLsb3; assay: as above
How it was run: as §1

Row | Binder | SPOT peptide array binding signal intensity
11 | B1 | 1690

molecular target: ScLsb4; assay: as above
How it was run: as §1

Row | Binder | SPOT peptide array binding signal intensity
12 | B1 | 375

molecular target: ScMyo3; assay: as above
How it was run: as §1

Row | Binder | SPOT peptide array binding signal intensity
13 | B1 | 111

molecular target: ScMyo5; assay: as above
How it was run: as §1

Row | Binder | SPOT peptide array binding signal intensity
14 | B1 | 29.5

molecular target: ScNbp2; assay: as above
How it was run: as §1

Row | Binder | SPOT peptide array binding signal intensity
15 | B1 | ≤ 0

molecular target: ScPex13; assay: as above
How it was run: as §1

Row | Binder | SPOT peptide array binding signal intensity
16 | B1 | 89.2

molecular target: ScRvs167; assay: as above
How it was run: as §1

Row | Binder | SPOT peptide array binding signal intensity
17 | B1 | 963

molecular target: ScSho1; assay: as above
How it was run: as §1

Row | Binder | SPOT peptide array binding signal intensity
18 | B1 | 56

molecular target: ScSla1-D1-D2; assay: as above
How it was run: as §1

Row | Binder | SPOT peptide array binding signal intensity
19 | B1 | 459

molecular target: ScSla1-D3; assay: as above
How it was run: as §1

Row | Binder | SPOT peptide array binding signal intensity
20 | B1 | 3.25

molecular target: SpAbp1-D1; assay: as above
How it was run: as §1

Row | Binder | SPOT peptide array binding signal intensity
21 | B1 | 165

molecular target: SpBbc1; assay: as above
How it was run: as §1

Row | Binder | SPOT peptide array binding signal intensity
22 | B1 | 2.5

molecular target: SpBzz1-D1; assay: as above
How it was run: as §1

Row | Binder | SPOT peptide array binding signal intensity
23 | B1 | 814

molecular target: SpBzz1-D2; assay: as above
How it was run: as §1

Row | Binder | SPOT peptide array binding signal intensity
24 | B1 | 1.25

molecular target: SpCyk3; assay: as above
How it was run: as §1

Row | Binder | SPOT peptide array binding signal intensity
25 | B1 | 3

molecular target: SpHof1; assay: as above
How it was run: as §1

Row | Binder | SPOT peptide array binding signal intensity
26 | B1 | 15.8

molecular target: SpHof1-2; assay: as above
How it was run: as §1

Row | Binder | SPOT peptide array binding signal intensity
27 | B1 | 17

molecular target: SpHof1-3; assay: as above
How it was run: as §1

Row | Binder | SPOT peptide array binding signal intensity
28 | B1 | 270

molecular target: SpHse1; assay: as above
How it was run: as §1

Row | Binder | SPOT peptide array binding signal intensity
29 | B1 | 42.5

molecular target: SpLsb1; assay: as above
How it was run: as §1

Row | Binder | SPOT peptide array binding signal intensity
30 | B1 | 10.2

molecular target: SpLsb4; assay: as above
How it was run: as §1

Row | Binder | SPOT peptide array binding signal intensity
31 | B1 | 1240

molecular target: SpMyo1; assay: as above
How it was run: as §1

Row | Binder | SPOT peptide array binding signal intensity
32 | B1 | 998

molecular target: SpNbp2; assay: as above
How it was run: as §1

Row | Binder | SPOT peptide array binding signal intensity
33 | B1 | ≤ 0

molecular target: SpPex13; assay: as above
How it was run: as §1

Row | Binder | SPOT peptide array binding signal intensity
34 | B1 | 1

molecular target: SpRvs167; assay: as above
How it was run: as §1

Row | Binder | SPOT peptide array binding signal intensity
35 | B1 | 999

molecular target: SpSla1-D1-D2; assay: as above
How it was run: as §1

Row | Binder | SPOT peptide array binding signal intensity
36 | B1 | 112

molecular target: SpSla1-D3; assay: as above
How it was run: as §1

Row | Binder | SPOT peptide array binding signal intensity
37 | B1 | 3
